Reference: the supplement of paper PMC6555819

Each sequence was assayed on FXR:RXRa (NR concentration 270 nM, RXRa partner concentration 90 nM) (assay: PBM binding z-score (relative to random genomic background probes); higher = stronger binding; sequences stand for … in GC…GCGATTGACAGCGTAGAATGAAGG).
How it was run: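 Binding z-scores take random background probes as their reference. They come from custom Agilent 4×180K protein-binding microarrays incubated 1 h with ligand-free nuclear receptor dimers, with antibodies against each partner (one per run) detecting binding. Scanned fluorescence was regression-normalized.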
Sequence TAGCCTAGGTCATTCAGGGGCCAGTTTAGAAAGC has a PBM binding z-score of 4.19. For CTCGAAAGGTCGTGCTCACGTGAGTATACCAAAC, the PBM binding z-score was 5.21. Work on GCTCGGAGGACAAGGTCAGAGCATTGTCCGTAGA yielded a PBM binding z-score of 1.99. TAGCCTAGGTCAGATCGGGCAAGTATACGCTATA showed a PBM binding z-score of 1.87. CAAACTAGGTCAAGGTCATAGTCGGTTTGTGCCA showed a PBM binding z-score of 6.58. With TTACCAAGGTGAAGGTCCTTGATCCCTCTGTAGA the PBM binding z-score was 0.794. CGAACGAGGGCATGAGTTGACAGCAAATGCCGAT was tested, and the PBM binding z-score was 0.601. Sequence ATCGAAAGGTCGAACGTGAGTATACCCACCCGAA has a PBM binding z-score of 4.36. Work on TCTGCTAGGTCAGCTGGTCAGCTAACGAGCTGCC yielded a PBM binding z-score of 1.35. Sequence GATACAGGGTCAGCCAGAGGCCAGAGTATGGAAA has a PBM binding z-score of 4.61. With GCTATTAGTTGAAAGGGCAACCCAATGATTCTCG the PBM binding z-score was 0.453. In the case of GCGACTGGGGCATCAGCAGTTTACCATAACTTAA, the PBM binding z-score is reported as -0.0811. With ATATGAAGGTTACATCCGGGTCATTCAGGCTATG the PBM binding z-score was 2.82. CGTCAAAGATCAACTAAGGTAACGTAAAGCACGC showed a PBM binding z-score of 1.52. With AGATTGAGGTTAAGATCAGGGAAACAGAATACAT the PBM binding z-score was 2.48. For GATACAGGGTCAAGGCCAGCGTACGCGTATTGAT, the PBM binding z-score was 6.93. Work on AGTACGAGGGCACGCTGAGTTGATAGCAGAGTAG yielded a PBM binding z-score of 0.909. TGAATGAGGTTAAAGATCCGGGAACGTGGCGTCG showed a PBM binding z-score of 2.36.
